Test results taken from PubChem BioAssay (NCATS).
Results filed as inconclusive are left out. The source made the active and inactive calls. Calls come from the whole dose curve; as a rule, active = well fitted curve in the direction sought with a large enough effect; inconclusive = small, poorly fitted or top-dose-only effect, or another doubt; inactive = no such curve, though single readings can be large; an effect the other way counts as inactive or inconclusive.

Legend:
[1] = qHTS of pediatric cancer cell lines to identify multiple opportunities for drug repurposing: Primary screen for TC32 cells (AID 1347089); note: % is set by controls: 0 for no effect and ±100 for the full control effect; nearly all actives have a fitted effect of over 60% in size
In short: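 TC32 cells, 500-1,000/well in growth medium, compound-treated 48 h at 37 °C; viability from CellTiter-Glo luminescence. Primary screen: MIPE 11-point (0.78 nM–46 µM final), NPC 8-point (0.59 nM–46 µM final); confirmatory at 11-point dilutions.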

[2] = qHTS of pediatric cancer cell lines to identify multiple opportunities for drug repurposing: Primary screen for DAOY cells (AID 1347090);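 note: series mostly up to about 46 µM; plate controls were DMSO for no effect and bortezomib for full effect; nearly all actives have a fitted effect of over 55% in size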
In short: (§1)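 Cell viability, CellTiter-Glo luminescence; 500-1,000 cells/well, 8- or 11-point titration, 48 h compound exposure at 37 degrees C, 5% CO2. Controls: DMSO neutral, bortezomib 2.3 µM final as positive.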

[3] = qHTS of pediatric cancer cell lines to identify multiple opportunities for drug repurposing: Primary screen for SJ-GBM2 cells (AID 1347091);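 note: plate controls were DMSO neutral control for no effect and bortezomib for full effect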
In short: as §1

[4] = qHTS of pediatric cancer cell lines to identify multiple opportunities for drug repurposing: Primary screen for A673 cells (AID 1347092); note: % is set by controls: 0 for no effect and ±100 for the full control effect; nearly all actives have a fitted effect of over 45% in size
In short: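 A673 cells (500-1,000 cells/well) were treated 48 hours at 37 degrees C with compounds at 11-point (0.78 nM to 46 µM) or 8-point (0.59 nM to 46 µM) dilutions. Viability read by CellTiter-Glo luminescence; concentration-response curves fitted.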

[5] = qHTS of pediatric cancer cell lines to identify multiple opportunities for drug repurposing: Primary screen for SK-N-MC cells (AID 1347093);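 note: series mostly up to about 46 µM; plate controls were DMSO neutral control for no effect and bortezomib for full effect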
In short: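 Metabolically active cells were quantified by ATP-dependent luminescence (CellTiter-Glo, 15 min at room temperature) following 48 h treatment. Cells had been plated at 500-1,000 per well and settled for 5 h beforehand.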

[6] = qHTS of pediatric cancer cell lines to identify multiple opportunities for drug repurposing: Primary screen for BT-37 cells (AID 1347094);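 note: series mostly up to about 57 µM; plate controls were DMSO for no effect and bortezomib for full effect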
In short: (§2)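 Quantitative HTS format: each compound titrated (MIPE 11 points from 0.78 nM, NPC 8 points from 0.59 nM) onto cells plated 5 hours earlier. After 48 h at 37 degrees C, CellTiter-Glo luminescence was recorded.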

[7] = qHTS of pediatric cancer cell lines to identify multiple opportunities for drug repurposing: Primary screen for NB-EBc1 cells (AID 1347095);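 note: plate controls were DMSO neutral control for no effect and bortezomib for full effect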
In short: as §2

[8] = qHTS of pediatric cancer cell lines to identify multiple opportunities for drug repurposing: Primary screen for U-2 OS cells (AID 1347096);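 note: plate controls were DMSO wells for no effect and bortezomib positive control wells for full effect; nearly all actives have a fitted effect of over 50% in size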
In short: (§3)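 Cells (500-1,000/well) rested 5 h, then received compounds for 48 h; metabolically active cells were measured by CellTiter-Glo luminescence. Final concentrations spanned up to 46 µM (MIPE, 11-point) or 0.59 nM-46 µM (NPC, 8-point) in primary screens, 11-point in follow-ups.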

[9] = qHTS of pediatric cancer cell lines to identify multiple opportunities for drug repurposing: Primary screen for Saos-2 cells (AID 1347097); note: % is set by controls: 0 for no effect and ±100 for the full control effect; nearly all actives have a fitted effect of over 40% in size
In short: as §2

[10] = qHTS of pediatric cancer cell lines to identify multiple opportunities for drug repurposing: Primary screen for SK-N-SH cells (AID 1347098); note: % is set by controls: 0 for no effect and ±100 for the full control effect; nearly all actives have a fitted effect of over 65% in size
In short: as §3

[11] = qHTS of pediatric cancer cell lines to identify multiple opportunities for drug repurposing: Primary screen for NB1643 cells (AID 1347099);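 note: plate controls were DMSO neutral control for no effect and bortezomib positive control for full effect; nearly all actives have a fitted effect of over 50% in size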
In short: as §2

[12] = qHTS of pediatric cancer cell lines to identify multiple opportunities for drug repurposing: Primary screen for LAN-5 cells (AID 1347100);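 note: plate controls were DMSO neutral control for no effect and bortezomib positive control for full effect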
In short: as §3

[13] = qHTS of pediatric cancer cell lines to identify multiple opportunities for drug repurposing: Primary screen for Rh18 cells (AID 1347102); note: % is set by controls: 0 for no effect and ±100 for the full control effect; nearly all actives have a fitted effect of over 65% in size
In short: as §3

[14] = qHTS of pediatric cancer cell lines to identify multiple opportunities for drug repurposing: Primary screen for RD cells (AID 1347104);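 note: plate controls were DMSO for no effect and bortezomib for full effect; nearly all actives have a fitted effect of over 55% in size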
In short: as §2

[15] = qHTS of pediatric cancer cell lines to identify multiple opportunities for drug repurposing: Primary screen for MG 63 (6-TG R) cells (AID 1347105); note: % is set by controls: 0 for no effect and ±100 for the full control effect; nearly all actives have a fitted effect of over 50% in size
In short: as §2

[16] = qHTS of pediatric cancer cell lines to identify multiple opportunities for drug repurposing: Primary screen for BT-12 cells (AID 1347101);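 note: plate controls were DMSO for no effect and bortezomib positive control for full effect; nearly all actives have a fitted effect of over 25% in size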
In short: as §3

[17] = qHTS of pediatric cancer cell lines to identify multiple opportunities for drug repurposing: Primary screen for OHS-50 cells (AID 1347103);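 note: plate controls were DMSO neutral control for no effect and bortezomib positive control for full effect; nearly all actives have a fitted effect of over 40% in size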
In short: as §3

CC1(C)O[C@@H]2C[C@H]3[C@@H]4CCC5=CC(=O)CC[C@]5(C)[C@@]4(F)[C@@H](O)C[C@]3(C)[C@]2(C(=O)CCl)O1
inactive: Potency [1] | Potency [2] | Potency [3] | Potency [4] | Potency [5] | Potency [6] | Potency [7] | Potency [8] | Potency [9] | Potency [10] | Potency [11] | Potency [12] | Potency [13] | Potency [14] | Potency [15]

CN=C(NC#N)Nc1ccc(C2=NNC(=O)CC2C)cc1 (configuration not stated)
inactive: Potency [1] | Potency [2] | Potency [3] | Potency [4] | Potency [5] | Potency [6] | Potency [7] | Potency [8] | Potency [10] | Potency [11] | Potency [12] | Potency [16] | Potency [13] | Potency [17] | Potency [14] | Potency [15]

Nc1ccc(/C=C/c2ccc(N)cc2S(=O)(=O)O)c(S(=O)(=O)O)c1
inactive: activity change, negative = cytotoxic [1] 14.3% [at 0.594 µM] | activity change, negative = cytotoxic [2] 10% [at 0.597 µM] | activity change, negative = cytotoxic [3] 4.37% [at 0.597 µM] | activity change, negative = cytotoxic [4] 1.22% [at 0.597 µM] | activity change, negative = cytotoxic [5] -3.26% [at 0.597 µM] | activity change, negative = cytotoxic [6] 22.8% [at 0.745 µM] | activity change, negative = cytotoxic [7] 25.1% [at 0.597 µM] | activity change, negative = cytotoxic [8] 17% [at 0.597 µM] | activity change, negative = cytotoxic [9] 2.49% [at 0.597 µM] | activity change, negative = cytotoxic [10] 12.2% [at 0.741 µM] | activity change, negative = cytotoxic [11] 24.7% [at 0.597 µM] | activity change, negative = cytotoxic [12] 21.1% [at 0.597 µM] | activity change, negative = cytotoxic [13] 24% [at 0.597 µM] | activity change, negative = cytotoxic [17] 19.6% [at 0.73 µM] | activity change, negative = cytotoxic [15] 9.42% [at 0.597 µM]

COc1ccc(OC)c(C(O)CNC(=O)CN)c1 (configuration not stated)
inactive: Potency [1] | Potency [2] | Potency [3] | Potency [4] | Potency [5] | Potency [6] | Potency [7] | Potency [8] | Potency [10] | Potency [11] | Potency [12] | Potency [16] | Potency [13] | Potency [17] | Potency [15]

COc1c2occc2c(OC)c2c(=O)cc(C)oc12
inactive: Potency [1] | Potency [2] | Potency [3] | Potency [4] | Potency [5] | Potency [6] | Potency [7] | Potency [8] | Potency [10] | Potency [11] | Potency [12] | Potency [16] | Potency [13] | Potency [17] | Potency [14] | Potency [15]

CCn1cc(C(=O)O)c(=O)c2cnc(N3CCCC3)nc21
inactive: activity change, negative = cytotoxic [1] 4.83% [at 9.17 µM] | activity change, negative = cytotoxic [2] -3.72% [at 9.22 µM] | activity change, negative = cytotoxic [3] -2.71% [at 9.22 µM] | activity change, negative = cytotoxic [4] -17.7% [at 9.22 µM] | activity change, negative = cytotoxic [5] -9.99% [at 9.22 µM] | activity change, negative = cytotoxic [6] 0.276% [at 11.5 µM] | activity change, negative = cytotoxic [7] -3.37% [at 9.22 µM] | activity change, negative = cytotoxic [8] 4.46% [at 9.22 µM] | activity change, negative = cytotoxic [9] 0.0364% [at 9.22 µM] | activity change, negative = cytotoxic [11] 1.66% [at 9.22 µM] | activity change, negative = cytotoxic [12] -2.09% [at 9.22 µM] | activity change, negative = cytotoxic [13] 15.8% [at 9.22 µM] | activity change, negative = cytotoxic [17] -0.536% [at 11.5 µM] | activity change, negative = cytotoxic [14] -0.58% [at 9.22 µM]

CC1(C)O[C@@H]2C[C@H]3[C@@H]4C[C@H](F)C5=CC(=O)C=C[C@]5(C)[C@H]4[C@@H](O)C[C@]3(C)[C@]2(C(=O)CO)O1
inactive: Potency [1] | Potency [2] | Potency [3] | Potency [4] | Potency [5] | Potency [6] | Potency [7] | Potency [8] | Potency [10] | Potency [11] | Potency [12] | Potency [16] | Potency [13] | Potency [17] | Potency [15]

CCOC(=O)OC(C)OC1=C(C(=O)Nc2ccccn2)N(C)S(=O)(=O)c2ccccc21 (configuration not stated)
inactive: Potency [1] | Potency [2] | Potency [3] | Potency [4] | Potency [5] | Potency [6] | Potency [7] | Potency [8] | Potency [9] | Potency [10] | Potency [11] | Potency [12] | Potency [13] | Potency [17] | Potency [14] | Potency [15]

CC(=O)OCC(=O)[C@@]1(OC(C)=O)[C@@H](C)C[C@H]2[C@@H]3C[C@H](F)C4=CC(=O)C=C[C@]4(C)[C@@]3(F)[C@@H](O)C[C@@]21C
inactive: Potency [1] | Potency [2] | Potency [3] | Potency [4] | Potency [5] | Potency [6] | Potency [7] | Potency [8] | Potency [9] | Potency [10] | Potency [12] | Potency [16] | Potency [13] | Potency [17] | Potency [15]

COc1cc(/C=C/C(=O)O[C@H]2CC[C@]34C[C@]35CC[C@]3(C)[C@@H]([C@H](C)CCC=C(C)C)CC[C@@]3(C)[C@@H]5CC[C@H]4C2(C)C)ccc1O
inactive: Potency [1] | Potency [2] | Potency [3] | Potency [4] | Potency [5] | Potency [6] | Potency [7] | Potency [8] | Potency [10] | Potency [11] | Potency [12] | Potency [16] | Potency [13] | Potency [14]

CCC(=O)c1c(O)cc(O)cc1O
inactive: Potency [1] | Potency [2] | Potency [3] | Potency [4] | Potency [5] | Potency [6] | Potency [7] | Potency [8] | Potency [9] | Potency [10] | Potency [11] | Potency [12] | Potency [13] | Potency [17] | Potency [14] | Potency [15]

COC(=O)CCc1ccc(OCC(O)CNC(C)C)cc1 (configuration not stated)
inactive: Potency [1] | Potency [2] | Potency [3] | Potency [4] | Potency [5] | Potency [6] | Potency [7] | Potency [8] | Potency [10] | Potency [11] | Potency [12] | Potency [16] | Potency [13] | Potency [17] | Potency [15]
